The values below come from the supplement of paper PMC6555819.

The first assay deals with LXRb homodimer (NR concentration 270 nM). In words: PBM binding z-score (relative to random genomic background probes); higher = stronger binding; sequences stand for … in GC…GCGATTGACAGCGTAGAATGAAGG
The method in brief:
(§1)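 Custom Agilent 4×180K protein-binding microarrays carried double-stranded probes. Their 34-nt variable regions held direct-repeat seeds, single-nucleotide variants, half-site ablations and random human genomic background sequences. Arrays were incubated 1 h with ligand-free nuclear receptor dimers in PBS pH 7.4, 2% milk, 0.02% Triton X-100, 1 mM DTT, 0.2 mg/mL BSA and 0.4 mg/ml salmon testes DNA. Antibodies against each partner (one per run) detected binding, and scanned fluorescence was regression-normalized. Binding z-scores use random background probes as reference.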
For the sequence CCTAGCAGGCCAATCTGGGTGACTCAAGGCTTGA, the PBM binding z-score was -0.85.
Consider CGAACTAGGTCAGAACTGGACAGTGAAGGATGAT, for which the PBM binding z-score is -0.439.
Consider GGAACGAGGGCATTCGAGTTGATGGCATGGCGAT, for which the PBM binding z-score is -0.896.
On the same count and under the same terms, under TCAGACAGGTGAAGGTAACTCCGGTACGCAGTCG stands -0.314; under CGTCCCAGGTCAATGCTAGGTCAGTGAAAGCATT, -0.0307.
As to TCATATAGGTAAACAGGTGGAAGTCCGTAAGTTA, the PBM binding z-score amounted to 0.0407.
On to CCAGACAGGTGAAAGGTAACCCAGTCTGGTACGC, for which the PBM binding z-score is -0.0532.
On the same count and under the same terms, with CTACCAAGCTGAACAAGGTCGTTGATTACTATTC the figure was -0.0286; with GGAACGAGGGCGTTCGAGTTGATAGCATGGCGAT, -0.964.
On the same count and under the same terms, under CAGCCTAGGTCTGGGCCAGTATAGGAGGAACGTT stands -1.28; under GGAGACAGGTGAAACGCAGGTAACTCAGGGTGGC, -0.712.
The same measure, in the same setting: with TAGCCTAGGTCATGGGCCGGTATACCACGCGAAC the figure was 0.0172.
Turning to CAAACTCGGTCACAGAGGTCAAAGTCCGTGCGTA, the PBM binding z-score is 2.04.
In turn, CCTACTGCGCCACGAAAGGTCATTGATTCAGTGA registered a PBM binding z-score of 2.
With GCGTACGGGTCAAAGGTTATAGCATGAATAGAAT, the PBM binding z-score is -0.18.
CCATACGGGTCACGAGGTTATAGCACGACGAGCG: the PBM binding z-score is -0.0225.
The same measure, in the same setting: under TCATATAGGTAAATGCTAGGTGAAATTCCGATCT stands 0.187; under CGAACGAGGGGATGAGTTGATAGCAAATGCCGAT, -0.345.
Still for that read-out and setting: under GCATATAGGTGATACAAGGTGAAAGTCCGATTGT stands -0.213.
For the sequence CCGACTGCGGCAAAGGTTACCATACTCAGTACGA, the PBM binding z-score was -0.464.
Regarding ACTATTAGTTGTGACGAGGGCAACCGATAGGTTG, the PBM binding z-score was -0.181.
For the sequence TCGAGTAGGTTACCAATGGGGCATTCCGCTTTCT, the PBM binding z-score is -1.11.
The same measure, in the same setting: under CGAACTAGGTCCTCCAGGACAGTGAATACATTGA stands -0.593.
For TCAAGTAGGTTACCAATGGGGCATTCAGCTTTCT, the PBM binding z-score is -0.449.
Same read-out and setting: under GCTGTTAGGTCAACTGATGGTCAGCTAAAGCTCG stands 1.02.
Still for that read-out and setting: under TCATATAGGTAAACAGGTGCAAGTCCGTAAGTTA stands -0.121.
Same read-out and setting: with TCTTGTAGATCAATAGAGGATAAGAAAGTGCGCT the figure was -0.142.
On to TTACCAGGGTGAAGGTCGTTGATCCCTCTGTAGA, for which the PBM binding z-score is -0.184.
The same measure, in the same setting: with GCTAGCAGGCCATTTTGGTCACTCAATGACGGGC the figure was -0.971; with CGTCCAAGGTCAATGCTAGGTCAGTGTAAGCATT, 0.681; with TATACAGCGTCAAAGGCCAGAGTACGAATGTCGA, -0.382.
ATCTCGAGGTAAAGTTCAGTGAAAGATCGATAGA gave a PBM binding z-score of 0.424.
With CATACAGGGTCAGCTAGGCCAGTGTAGGGACGGC, the PBM binding z-score was 0.182.
ATATGTAGGTTATCGCGTCATTCAGTTTGCGCAT displayed a PBM binding z-score of 0.647.
Same read-out and setting: with CCGACTGGGGTAAAGGTTACCATACTCAGTACGA the figure was -0.702.
The same measure, in the same setting: with TAGCCTAGGTCATGCGGGCCAGGATAGTGTCGGC the figure was -0.35.
Same read-out and setting: under CCTAGTAGGTCAAGGTCACACACGCTATAGGTAC stands 1.12; under TCGAGTAGGTTACCATTGGGGCATTCAGCTTTCT, -0.492.
Consider TTACCAAGGTGGGCTGAGGTCGTTGATCCAACTC, for which the PBM binding z-score is -0.656.
Regarding AGAATGACGTTATACGTAGATCAGGGAAGAAAGT, the PBM binding z-score was -0.294.

Another assay relates to PPARa:RXRa (NR concentration 270 nM, RXRa partner concentration 90 nM). Described as above. The method in brief:
as §1
Sequence CCTAGCAGGCCAATCTGGGTGACTCAAGGCTTGA yielded a PBM binding z-score of 1.26.
Same read-out and setting: with CGAACTAGGTCAGAACTGGACAGTGAAGGATGAT the figure was 3.26.
Still for that read-out and setting: under GGAACGAGGGCATTCGAGTTGATGGCATGGCGAT stands 1.31; under TCAGACAGGTGAAGGTAACTCCGGTACGCAGTCG, 1.21.
Still for that read-out and setting: under CGTCCCAGGTCAATGCTAGGTCAGTGAAAGCATT stands 3.94.
The sequence TCATATAGGTAAACAGGTGGAAGTCCGTAAGTTA came in with a PBM binding z-score of 1.43.
The same measure, in the same setting: under CCAGACAGGTGAAAGGTAACCCAGTCTGGTACGC stands 3.4.
On the same count and under the same terms, under CTACCAAGCTGAACAAGGTCGTTGATTACTATTC stands 0.706; under GGAACGAGGGCGTTCGAGTTGATAGCATGGCGAT, -0.0431; under CAGCCTAGGTCTGGGCCAGTATAGGAGGAACGTT, -0.798.
The same measure, in the same setting: under GGAGACAGGTGAAACGCAGGTAACTCAGGGTGGC stands 1.03.
For the sequence TAGCCTAGGTCATGGGCCGGTATACCACGCGAAC, the PBM binding z-score was found to be 4.23.
Regarding CAAACTCGGTCACAGAGGTCAAAGTCCGTGCGTA, the PBM binding z-score came to 5.72.
On to CCTACTGCGCCACGAAAGGTCATTGATTCAGTGA, for which the PBM binding z-score worked out at 4.35.
The same measure, in the same setting: with GCGTACGGGTCAAAGGTTATAGCATGAATAGAAT the figure was 6.8; with CCATACGGGTCACGAGGTTATAGCACGACGAGCG, 5.93; with TCATATAGGTAAATGCTAGGTGAAATTCCGATCT, 1.17.
Still for that read-out and setting: with CGAACGAGGGGATGAGTTGATAGCAAATGCCGAT the figure was -0.335; with GCATATAGGTGATACAAGGTGAAAGTCCGATTGT, 2.26.
Same read-out and setting: under CCGACTGCGGCAAAGGTTACCATACTCAGTACGA stands 2.59; under ACTATTAGTTGTGACGAGGGCAACCGATAGGTTG, 0.388; under TCGAGTAGGTTACCAATGGGGCATTCCGCTTTCT, 1.01.
For CGAACTAGGTCCTCCAGGACAGTGAATACATTGA, the PBM binding z-score was 0.0563.
On to TCAAGTAGGTTACCAATGGGGCATTCAGCTTTCT, for which the PBM binding z-score amounted to 2.16.
As to GCTGTTAGGTCAACTGATGGTCAGCTAAAGCTCG, the PBM binding z-score worked out at 3.78.
The sequence TCATATAGGTAAACAGGTGCAAGTCCGTAAGTTA showed a PBM binding z-score of 1.65.
On the same count and under the same terms, with TCTTGTAGATCAATAGAGGATAAGAAAGTGCGCT the figure was 0.415.
The same measure, in the same setting: under TTACCAGGGTGAAGGTCGTTGATCCCTCTGTAGA stands 3.62; under GCTAGCAGGCCATTTTGGTCACTCAATGACGGGC, -0.67; under CGTCCAAGGTCAATGCTAGGTCAGTGTAAGCATT, 5.
TATACAGCGTCAAAGGCCAGAGTACGAATGTCGA displayed a PBM binding z-score of 0.0937.
The same measure, in the same setting: under ATCTCGAGGTAAAGTTCAGTGAAAGATCGATAGA stands 2.4; under CATACAGGGTCAGCTAGGCCAGTGTAGGGACGGC, 4.09; under ATATGTAGGTTATCGCGTCATTCAGTTTGCGCAT, 3.31.
Same read-out and setting: with CCGACTGGGGTAAAGGTTACCATACTCAGTACGA the figure was 5.22; with TAGCCTAGGTCATGCGGGCCAGGATAGTGTCGGC, 3.42.
As to CCTAGTAGGTCAAGGTCACACACGCTATAGGTAC, the PBM binding z-score was 5.98.
Same read-out and setting: under TCGAGTAGGTTACCATTGGGGCATTCAGCTTTCT stands 0.792; under TTACCAAGGTGGGCTGAGGTCGTTGATCCAACTC, 0.97.
On the same count and under the same terms, with AGAATGACGTTATACGTAGATCAGGGAAGAAAGT the figure was -0.611.
